The whole screen tested about 370,000 compounds, of which about 2,100 (0.57%) were called active.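 The calls were made as follows: active = inhibition above mean plus 3 SD of compounds lying within the high and low control bounds (cut at about 19% in these data); inactive = the rest.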 Shown is part of a subset that was picked to be rich in actives.

Group 3 secretory phospholipase A2 (Homo sapiens), sequence (Q9NZ20 whole entry, looked up): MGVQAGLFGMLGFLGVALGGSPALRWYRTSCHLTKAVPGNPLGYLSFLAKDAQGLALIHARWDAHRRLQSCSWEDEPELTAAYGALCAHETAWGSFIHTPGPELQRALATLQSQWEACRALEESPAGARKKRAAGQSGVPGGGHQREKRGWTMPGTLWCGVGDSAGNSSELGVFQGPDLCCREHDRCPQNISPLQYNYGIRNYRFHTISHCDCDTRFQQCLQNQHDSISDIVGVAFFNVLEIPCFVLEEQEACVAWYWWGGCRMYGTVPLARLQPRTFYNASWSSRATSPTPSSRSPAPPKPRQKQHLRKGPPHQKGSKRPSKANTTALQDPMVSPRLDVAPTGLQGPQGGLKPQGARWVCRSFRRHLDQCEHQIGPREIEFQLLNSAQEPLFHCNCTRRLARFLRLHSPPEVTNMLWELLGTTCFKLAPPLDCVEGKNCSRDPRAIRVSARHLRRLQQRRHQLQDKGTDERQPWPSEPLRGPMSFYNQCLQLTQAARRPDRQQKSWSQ

The experiment has as its target Group 3 secretory phospholipase A2 (Homo sapiens) (UniProt Q9NZ20). As to the kind of experiment: human group III sPLA2 inhibitors, primary screen, biochemical, QFRET, BODIPY PC-A2 liposome substrate (AID 743126).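 Also: 0% = median of test compound wells and 100% = no enzyme DMSO wells.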 Particulars: QFRET BODIPY PC-A2 liposome hydrolysis, fluorescence; at 12.2 µM; hits give high values.
Regarding `CCC(C)[C@@H](C(=O)OC)N(CCc1cn(Cc2ccccc2)nn1)S(=O)(=O)c1ccccc1Br` (stereo partly specified), the inhibition (as a rule, the change of the read-out against control, counted positive when it falls) was -21.7% (inactive).
Under `CCOc1ccc(N(CC(=O)Nc2c(C)n(C)n(-c3ccccc3)c2=O)S(=O)(=O)c2ccc(Cl)s2)cc1` stands -3.41% (inactive); under `CCOC(=O)NC(=O)/C(C#N)=C\c1ccccc1`, 22.2% (active); under `CC(=O)O[C@H]1c2ccccc2-c2ccccc2[C@@H]1OC(C)=O`, 1.14% (inactive).
To `COC(=O)[C@]12C[C@H](CC(=O)N3CCOCC3)C(=O)N(Cc3ccc(Cl)cc3Cl)C1=C[C@H](COCc1ccccc1)O[C@@H]2C` belongs -3.17% (inactive); to `Cc1[nH]c(N)nc(=S)c1CCCNc1ccccc1`, 23.8% (active).
Under `O=C1Nc2ccccc2OC1CC(=O)N1CCCCCCC1` (stereo unspecified) stands 1.64% (inactive); under `Cc1ccc(Cn2cc(COC(=O)N(C)Cc3ccccc3)nn2)cc1`, -5.61% (inactive).
Take `COc1ccc(/C=C(/NC(=O)c2ccco2)C(=O)Nc2ccc(C(C)=O)cc2)cc1`: the inhibition was 10.6% (inactive).
Under `CCOC(=O)C1=C(C)NC2=C(C(=O)CC(C)(C)C2)C1c1ccc2c(c1)OCO2` (stereo unspecified) stands 14.4% (inactive); under `CCC(=O)Nc1ccc2c(c1)C(=O)N(C)[C@H]1CC[C@H](CC(=O)NCCOC)O[C@@H]1CO2`, -9.58% (inactive).
For `CN1[C@H](Cc2ccccc2)COc2cccc(N3CCSCC3)c2S1(=O)=O`, the inhibition was -2.69% (inactive).
Turning to `O=C(CCCCCN1C(=O)C2C3C=CC(C3)C2C1=O)Nc1ccccn1` (stereo unspecified), the inhibition was -2.55% (inactive).
Under `COc1cc(OC)cc(-c2nc3nc(C)c(CCC(=O)NCc4ccco4)c(C)n3n2)c1` stands 9.12% (inactive); under `Cc1ccc(-n2c(SCC(=O)Nc3cccc4ccccc34)nnc2-c2ccccn2)cc1`, -5.54% (inactive); under `O=C(Nc1cccc(F)c1)c1cc(-c2ccco2)nc2ccccc12`, 23.6% (active).
In the case of `O=C(Nc1ccc(CSc2ccccc2)cc1)c1ccc(CN2CCOCC2)cc1`, the inhibition was -16.7% (inactive).
For `COC(=O)[C@]12C[C@H](CC(=O)NCc3ccccc3)C(=O)N(CCc3ccc(OC)c(OC)c3)C1=C[C@H](C(C)(C)C)O[C@@H]2C`, the inhibition is -21.4% (inactive).
`CCOC(=O)C1(Cc2cccc(OC)c2)CCN(C(C)COC)CC1` (stereo unspecified): the inhibition was -1.08% (inactive).
As to `Cc1ccc(CSc2nnc(SCC(=O)NN=Cc3cc(Br)ccc3F)s2)cc1`, the inhibition is 8.12% (inactive).
To `CC(C)CC(=O)NC(=S)Nc1ccc(F)cc1F` belongs 6.75% (inactive).
To `O=C(CCCCCN1C(=O)C2C3C=CC(C3)C2C1=O)Nc1ccccc1` (stereo unspecified) belongs -2.11% (inactive).
To `CCN(CC)C(=O)CC[C@H]1CC[C@]2(CCCN(Cc3ccc(Cl)cc3)C2)O1` belongs 6.37% (inactive).
`COC(=O)c1cc(S(=O)(=O)N2CCN(c3ccccc3C)CC2)cn1C`: the inhibition was 1.56% (inactive).
To `O=C(NCc1ccc(Cl)cc1)C1CCCN(c2nc3ccccc3o2)C1` (stereo unspecified) belongs 0.81% (inactive); to `COc1cccc(CNC(=O)C2CCN(S(=O)(=O)c3cccc4cccnc34)CC2)c1`, -1% (inactive).
Under `CC(=O)NC(c1cccs1)c1cc(Br)c2cccnc2c1O` (stereo unspecified) stands 22% (active).
To `CCCCCOC(=O)c1ccc(N2C(=O)C3C4C=CC(C4)C3C2=O)cc1` (stereo unspecified) belongs -15.1% (inactive).
Regarding `CCC(c1ccc(NC(=O)OC(C)(C)C)cc1)c1cc(OC)cc(OC)c1` (stereo unspecified), the inhibition was -18.5% (inactive).
On to `Cc1cc(-c2n[nH]c(=S)n2-c2ccc(C)c(C)c2)no1`, for which the inhibition is 20.5% (active).
To `C[C@H](C(=O)N(C)c1ccccc1)[C@@H](O)c1ccc(Cl)cc1` belongs -2.63% (inactive).
With `COC(=O)c1ccc(NC(=S)Nc2cccc(C)n2)cc1`, the inhibition was 7.29% (inactive).
Under `CC(=O)Oc1ccc2c(c1)C(=O)c1ccccc1C2=O` stands 20.7% (active); under `CCOC(=O)C(=Cc1ccccc1)C(=O)c1ccccc1`, 8.51% (inactive).
Under `O=C(NC1CCC1)c1ccc(C#Cc2cccc(F)c2)c[n+]1[O-]` stands -4.97% (inactive); under `COC(=O)[C@H](C(C)C)N(CCCc1cn(Cc2ccccc2)nn1)S(=O)(=O)c1ccc(F)cc1Br`, -15.2% (inactive).
Under `CCCCCCCCCCOC(=O)C[N+](C)(C)CC1CCCCC1O` (stereo unspecified) stands 19.3% (active); under `COC(=O)C1CN(Cc2ccc(F)cc2)CCS(=O)(=O)N1Cc1ccc(Cl)cc1` (stereo unspecified), 0.13% (inactive); under `CCNC(=S)Nc1ccc(OC(F)(F)F)cc1`, 20.4% (active).
Take `CC(=O)C1(C(=O)Nc2nccs2)CC(c2ccccc2C(F)(F)F)=NO1` (stereo unspecified): the inhibition was -9.84% (inactive).
To `CSc1ccc(NC(=O)N2CC(C)OC(C)C2)cc1` (stereo unspecified) belongs 10.2% (inactive); to `O=S1(=O)c2c(cccc2N2CCSCC2)Oc2ccccc2CN1Cc1cn(Cc2ccc(F)cc2)nn1`, 2.55% (inactive); to `O=C(CSc1nnc(COc2ccccc2)n1Cc1ccco1)c1ccc2ccccc2c1`, -53.5% (inactive).
In the case of `NC[C@H](Cc1ccccc1)NCCc1cc(C(F)(F)F)cc(C(F)(F)F)c1`, the inhibition is 21.8% (active).
In the case of `N#CC1(Nc2ccc3c4c(cccc24)CC3)CCCCC1`, the inhibition was -35.6% (inactive).
`CN(C)[C@H]1CCN(c2cccc3c2S(=O)(=O)N2CC[C@H](C2)O3)C1`: the inhibition was -0.04% (inactive).
In the case of `Cc1cccc(-n2cnc(C(=O)Nc3cccnc3)c2)n1`, the inhibition is 8.64% (inactive).
Under `COc1ccc(-n2c(COc3ccccc3)nnc2SCC(=O)Nc2ccc3c(c2)OCO3)cc1` stands -23.7% (inactive).
To `Cc1ccc(C2Nc3ccccc3C(=O)N2CCN2CCNC2=O)cc1` (stereo unspecified) belongs 19.3% (active); to `CC(C)N1CCCCC(NC(=O)C(C)(C)C)C1=O` (stereo unspecified), -4.58% (inactive); to `O=C(COC(=O)c1ccccc1Cl)NC1CCCCCCC1`, 5.22% (inactive).
To `CC(=O)c1nnn(-c2ccc(Cl)cc2C#N)c1C` belongs 21.4% (active).
Regarding `CCCCOCCCNC(=O)C[C@H]1C[C@@]2(C(=O)OC)C(=C[C@H](COCc3ccccc3)O[C@@H]2C)N(Cc2cccc3ccccc23)C1=O`, the inhibition was -20.5% (inactive).
To `CCOC(=O)c1csc(NC(=O)Nc2cccc(OC)c2)n1` belongs -1.84% (inactive); to `CCCCNC(=O)C[C@H]1C(=O)N(Cc2ccc(OC)cc2)C2=CCCC[C@@]21C(=O)OCC`, 12.9% (inactive); to `COc1ccc(C(=O)Nc2sc(C)c(C)c2CN2CCOCC2)cc1`, 21.9% (active).
To `CC(C(=O)Nc1ccc(F)c(F)c1F)N1CCCCCC1` (stereo unspecified) belongs 7.49% (inactive).
Under `CC(C)c1ccc(Nc2nnc(SCC(=O)c3nnc(-c4ccccc4)o3)s2)cc1` stands 22.6% (active); under `CCOC(=O)C(=O)N(Cc1ccccc1)c1ccccc1C(=O)Nc1cc(OC)ccc1OC`, -2.65% (inactive).
Take `C=CCN1C(=O)[C@@H](CC(=O)N2CCN(C(=O)c3ccco3)CC2)[C@]2(C(=O)OC)CCCCC=C12`: the inhibition is 13.7% (inactive).
With `CCn1c(SCC(C)=O)nc2sc3c(c2c1=O)CCCC3`, the inhibition is -63% (inactive).
As for `COc1ccc(/C=C2\CC3(OC(C)=O)CCCN2C3)cc1` (stereo unspecified), the inhibition is 2.59% (inactive).
As to `C/C(=N\NC(=O)COc1c(C)cccc1C)c1cccs1`, the inhibition was 2.47% (inactive).
To `CCN(CC(=O)NC1CCS(=O)(=O)C1)S(=O)(=O)c1ccccc1` (stereo unspecified) belongs 22.4% (active); to `COc1cccc2c(C)c(C(=O)O)[nH]c12`, -1.9% (inactive).
Under `CSC1=NCCN1C(=O)Cc1cccc2ccccc12` stands 7.18% (inactive).
For the compound `COC(=O)[C@]12C[C@H](CC(=O)NCc3cccc4ccccc34)C(=O)N(CCc3ccc(OC)c(OC)c3)C1=C[C@H](C1CCCC1)O[C@@H]2C`, the inhibition was -20.3% (inactive).
Under `Cc1cc(=O)[nH]c(SCC(=O)Nc2ccc(F)cc2F)n1` stands -0.22% (inactive); under `CN(C)C(=S)Nc1ccc(Br)cc1Cl`, 1.77% (inactive); under `COc1cccc2c1OCC1COc3c(c(=O)n(C)c(=O)n3C)C21` (stereo unspecified), 8% (inactive).
As for `Cc1ccc(-c2nc(C3CCCN(S(=O)(=O)c4ccc(Br)s4)C3)no2)cc1` (stereo unspecified), the inhibition is 7.46% (inactive).
Under `CN1C(=O)c2cc(NS(C)(=O)=O)ccc2OC[C@@H]2O[C@@H](CC(=O)NCc3ccc(-c4ccccc4)cc3)CC[C@H]21` stands -2% (inactive); under `O=C(N/N=C/c1cc(Cl)cc([N+](=O)[O-])c1O)C(O)(c1ccccc1)c1ccccc1`, 21.2% (active).
Under `O=C(Nc1ccc(Br)cc1)OCCN1C(=O)CCC12CCC(c1ccccc1)CC2` (stereo unspecified) stands -1.44% (inactive); under `COc1cc(NC(=O)C2CCCN(S(=O)(=O)c3ccc(C(C)(C)C)cc3)C2)cc(OC)c1` (stereo unspecified), 2.94% (inactive); under `COc1ccccc1C(=O)CSc1nnc(-c2ccccn2)n1-c1ccccc1`, -16.8% (inactive).
With `COc1ccc(-n2c(SCC(=O)Nc3ccc(C)c(Cl)c3)nc3ccccc3c2=O)cc1`, the inhibition is 14.2% (inactive).
Regarding `Cc1ccc(-n2c(COc3ccccc3)nnc2SCC(=O)Nc2ccc3c(c2)OCCO3)cc1`, the inhibition is -18.3% (inactive).
Consider `O=C(NC1CCCC1)C1CSCCS(=O)(=O)N1Cc1ccccc1` (stereo unspecified), for which the inhibition was 2.48% (inactive).
To `CC(C)CC(=O)NC(=S)NNC(=O)c1cccc([N+](=O)[O-])c1` belongs 24.2% (active).
Regarding `O=C(NC1CCCCN(Cc2cccc(C(F)(F)F)c2)C1=O)c1ccccc1I` (stereo unspecified), the inhibition was -1.99% (inactive).
To `Cc1ccc(-c2csc(NNC(=O)c3ccccc3)n2)cc1` belongs 41.2% (active); to `COC(=O)CC1CCc2cc(C)cc(C(CC(C)C)NC(=O)[C@H](CC(C)C)NC(=O)OCc3ccccc3)c2O1` (stereo partly specified), -3.39% (inactive); to `CCOC(=O)N1CCN(C(=O)C[C@H]2C[C@@]3(C(=O)OC)C(=C[C@H](C(C)(C)C)O[C@@H]3C)N(Cc3ccc(Cl)cc3Cl)C2=O)CC1`, -6.16% (inactive).
As to `CC(C)=CCCC1(C)C=Cc2c(ccc3c2[nH]c2cc(O)c(C)cc23)O1` (stereo unspecified), the inhibition was 22.9% (active).
As for `CCc1cccc(CC)c1NC(=S)NCc1ccc2[nH]c(C)cc2c1`, the inhibition is 20.3% (active).
To `CS(=O)(=O)c1sc(C(=O)NC(=S)Nc2ccc(OC(F)(F)F)cc2)c2c1C=CCC2` belongs 9.81% (inactive).
To `O=[N+]([O-])c1cc(Cl)cc(/C=N/NC(=S)Nc2cc(S(=O)(=O)N3CCOCC3)ccc2Cl)c1O` belongs 16.3% (inactive).
In the case of `O=C(NNC(=S)NC1CC2CCC1C2)c1ccc(Cl)cc1` (stereo unspecified), the inhibition was 19.4% (active).
To `O=c1cnnc(Nc2ccccc2)[nH]1` belongs 6.17% (inactive); to `COc1ccc(S[C@]2(C(=O)N(C)C)CC(=O)N(c3ccc(OC)cc3)[C@@H]2c2ccc(OC)cc2)cc1`, -13.3% (inactive).
